# Screen size: about 320,000 compounds; about 2,100 (0.66%) were called active. Not shown: some 53% with an inconclusive outcome. The call rests on the fitted dose curve; in most records, active means well fitted inhibition curve with a large enough effect in the signal ratio, with a control signal flat (not every such curve was filed as active); inconclusive means small, poorly fitted or top-dose-only effect, or effect the other way, or a change in a side signal; inactive means flat fitted curve, though single readings scatter; the % refers to the signal ratio. The sample as a whole holds a higher share of actives than the screen did.
# Experiment: qHTS Assay for Lipid Storage Modulators in Drosophila S3 Cells;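 on cell number change: cells counted by Cell Tracker Red CMTPX staining in the red channel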
# Settings: BODIPY lipid droplet fluorescence, 18-24 h, cells fed with added oleic acid; cell number change: measured here: cell count max response; series mostly up to 46.1 µM
# Method in brief: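 Drosophila S3 cells loaded with oleic acid (400 uM, as added) and compounds at several concentrations; lipid droplets imaged by 488-nm laser-scanning cytometry, 500–530 nm intensity and object ratio to cell channel. Percent activity normalized to 20 uM Triacsin C.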
# Potency means the concentration at half of the fitted maximal effect.
Compound,Potency,cell number change
CCOc1ccc(CN(C)C(=O)[C@H](Cc2ccccc2)NC(=O)OCc2ccccc2)cc1OC,8.2 µM (active),6.3%
C[N+]1(C)CC2([N+](=O)[O-])CC=C(Oc3ccccc3)C([N+](=O)[O-])(C2)C1 (centres undefined),inactive,-16.8%
CN(C)CCCNC(=O)C1CCNCC1,inactive,-14.6%
CC(=O)c1ccc(S(=O)(=O)N2CCN(CC(=O)Nc3ccc(Cl)c([N+](=O)[O-])c3)CC2)cc1,29.1 µM (active),-15.2%
COc1ccc(Br)cc1CSC(=N)N,inactive,1.43%
COc1ccccc1N(CC(=O)NCc1ccc(F)cc1)C(=O)CCC(=O)Nc1nccs1,inactive,-10.4%
CN(C)S(=O)(=O)c1cc(NC(=O)c2ccc(-n3ccnc3)c([N+](=O)[O-])c2)ccc1Cl,20.6 µM (active),5.46%
CC(C)CCn1c(CN(C)Cc2ccccc2)nc2c1c(=O)n(C)c(=O)n2C,inactive,-8.94%
COc1ccc(CN2C(=O)c3cccnc3C2=O)cc1S(=O)(=O)NC(C)C,inactive,
Cc1cccc(Oc2ncnc(N)c2[N+](=O)[O-])c1C,inactive,1.6%
COc1ccc(N2CCN(CCCNC(=O)CN3C(=O)COc4ccccc43)CC2)cc1,inactive,-22.1%
CC(=C/c1ccccc1)/C=N/NC(=O)c1ccccn1,inactive,10.8%
Cc1cc(NC(=O)COC(=O)CCC(=O)c2ccc(F)cc2)no1,inactive,5.31%
COCCn1c(SCC(=O)c2c(N)n(C3CC3)c(=O)[nH]c2=O)nnc1-c1ccc(Cl)cc1,inactive,-5.22%
Cc1ccc(C)c(S(=O)(=O)N2CCN(C(=O)c3cccn3C)CC2)c1,inactive,-13.9%
O=C(CSc1ccccn1)N1CCOCC1,inactive,-9.67%
COC(=O)c1ccc(N2C(=O)c3cc(N4CCOCC4)c([N+](=O)[O-])cc3C2=O)cc1,inactive,0.29%
Cc1cnc(-c2nnc(N(C)C(=O)C3CCOC3)s2)cn1 (centres undefined),23.1 µM (active),-7.84%
CCOC(=O)CSc1ncnc2c1cnn2-c1ccccc1,inactive,-3.98%
O=C(NCc1ccccc1Cl)C1CCC(=O)N(CCCN2CCCC2=O)C1 (centres undefined),inactive,-14.7%
COc1ccc(CNS(=O)(=O)c2c(C(=O)N3CCCCC3)c(C)n(C)c2C)cc1,inactive,-6.92%
CCCNc1ncnc2nc[nH]c12,inactive,19.1%
Cc1cc(NC(=O)CSCC(=O)Nc2nc3ccc(F)cc3s2)no1,11.6 µM (active),9.73%
Cc1cc(C)n2nc(C(=O)Nc3ccc(S(=O)(=O)N(C)C)cc3)nc2n1,inactive,-26.7%
Cc1ccc(SCc2cc(=O)n3ccsc3n2)c(C)c1,inactive,-12.5%

# From PubChem BioAssay AID2685 (National Center for Advancing Translational Sciences (NCATS), 2010)
